Bioassay records from PubChem.
The list is not random: actives were taken first. Their share in the collection is about 3.6%.
mHTT CaM bind: disrupts binding of mutant huntingtin to calmodulin. P42858. AlphaScreen His-mHTT/GST-CaM binding, luminescence. inhibition, % at 15 µM. hit rate 3.6% among 190,000. AID 1671202;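 note: 0% = both proteins with DMSO and 100% = one protein alone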
Pf apPOL inh: Pf-apPOL DNA polymerase inhibition. Recombinant Pf-apPOL, molecular beacon fluorescence, 1.5 h. inhibition, % at 10 µM. hit rate 0.25% among 210,000. AID 1794808
Starred values were filed as active, the others as inactive; i = inactive; nt = no result shown; + = active, no number. Cut-off read from the data, not from the text of the source: active = inhibition above about 50%; inactive = the rest.

SMILES	mHTT CaM bind	Pf apPOL inh
Cc1cccc(CNC(=O)c2nn(C)c3c2CN(C(=O)C2CCCCC2)CC3)c1	36	-4
COc1ccccc1-n1ccn2cc(-c3ccc(F)cc3)nc2c1=O	6	-1
CCCCNC(=O)CC1CCN(C(=O)c2[nH]c(C)c(C)c2C)CC1	-7	-1
CCn1nc(-c2nc(C(C)(C)C)no2)ccc1=O	-5	-1
CCOc1ccc(NC(=O)C2CN(S(=O)(=O)c3cccnc3)CC23CCCCC3)cc1 (stereo not given)	52*	-1
C=CCOC(=O)Oc1ccc2c(=O)c(-c3ccccc3OC)coc2c1	23	8
O=C(NCc1cccs1)N(CCc1cccs1)Cc1ccco1	-19	-11
CCCNC(=O)c1ccc2ncc3c(=O)n(-c4ccc(Cl)cc4)[nH]c3c2c1	58*	-2
c1ccc(N/N=C2/C/C(=N\Nc3ccccc3)c3ccccc32)cc1	91*	nt
CC1Oc2ccccc2C=C1C=C1SC(=S)NC1=O (stereo not given)	59*	-13
COc1ccc(C=C2c3cc([N+](=O)[O-])cc([N+](=O)[O-])c3-c3c2cc([N+](=O)[O-])cc3[N+](=O)[O-])cc1	100*	1
Cc1ccc(C2CC(C(F)(F)F)n3nc(C(=O)N4CCCC4)cc3N2)cc1 (stereo not given)	32	-5
Cc1ccc(C(Nc2ccccn2)c2ccc3cccnc3c2O)cc1 (stereo not given)	99*	3
CCOC(=O)c1oc2ccccc2c1NC(=O)C12CC3CC(CC(C3)C1)C2	-5	0
N#Cc1c(N)sc2c1CCCC2	4	-2
COc1cc(OC)c2c(-c3ccccc3)cc(=O)oc2c1C(CC(=O)N1CCN(c2ccccc2)CC1)c1ccc(N(C)C)cc1 (stereo not given)	58*	-7
COc1ccc2oc(=Nc3ccc(C)cc3)c(C(N)=O)cc2c1	18	0
O=C1CC(c2ccccc2Cl)CC2=C1C(c1ccc(F)cc1)Nc1ccccc1N2 (stereo not given)	57*	-2
C=CCn1c(C(=O)NCc2ccccn2)cc2sc(C)cc21	56*	-2
O=C(Nc1cnc(N2CCOCC2)nc1)c1ccc(F)cc1F	1	-5
N#CC1=C(N)Oc2c(oc(CO)cc2=O)C1c1cccc(Br)c1 (stereo not given)	4	-2
COc1ccc(NC(=O)Nc2cc(C)ccn2)cc1	-3	-4
COc1cccc(C2CC(c3ccccc3Cl)Nc3nc(N)nn32)c1 (stereo not given)	30	-3
CN(CC(=O)N1N=C(c2cccs2)CC1c1ccccc1Cl)C(=O)C1CCC1 (stereo not given)	26	3
Oc1c(C(Nc2ccccn2)c2ccc(F)cc2)ccc2cccnc12 (stereo not given)	98*	-8
SMILES	mHTT CaM bind	Pf apPOL inh
CC(C)=CCc1c(O)cc(O)c2c1OC(c1ccccc1)CC2=O (stereo not given)	51*	-2
Cc1ccc(S(=O)(=O)O/N=C/c2ccc(Br)cc2)cc1	i	nt
Cc1cc(NC(=O)c2ccc(-n3ccnc3)nn2)no1	54*	17
O=C(CCC1CCCN(C(=O)Nc2ccc(F)cc2)C1)NC1CCCCC1 (stereo not given)	-10	-10
CCOc1ccc(/C=C2\C(=O)Nc3ccc(Cl)cc32)cc1	25	-4
COCCNC(=O)Nc1nc2ccc3nc(SC)sc3c2s1	-17	-10
CN(C)c1cccc(C(=O)N2CCC(CCOCc3ccc(F)cc3)CC2)c1	60*	-5
O=C(Nc1ccccc1Cl)N1CCC2(CC1)Nc1cc(F)ccc1-n1cccc12	34	-1
O=C(CSc1ccc(F)cc1)Nc1ccc(CC(=O)N2CCOCC2)cc1	-9	-12
C[C@@H]1NC(=O)O[C@H]1c1ccco1	-5	-5
Cc1ccc(C2C=C(c3cccc(Br)c3)Nc3ncnn32)cc1 (stereo not given)	14	-8
O=C(Nc1c2c(nn1-c1ccc([N+](=O)[O-])cc1)CS(=O)(=O)C2)c1cccs1	5	-2
CCOc1ccc(CN2CCc3nc(N4CCCC4)ncc3C2)cc1OCC	0	3
CCCCc1c(C)sc2nc(C)n3nnnc3c12	-4	-2
CC(C)CC(=O)N1CCCC(c2ccnc(Nc3ccccc3)n2)C1 (stereo not given)	71*	-2
COc1cccc(N=Cc2ccc(O)c3c2OC(N)=C(C#N)C3c2ccccc2[N+](=O)[O-])c1 (stereo not given)	95*	-4
Cc1ccc(-c2c3c(nc4sc(C(N)=O)c(N)c24)CCCC3)o1	36	-5
Cc1ccc(Cl)cc1N1CCN(CC(O)COCC23CC4CC(CC(C4)C2)C3)CC1 (stereo not given)	20	-4
CC(=O)c1ccc(NC(=O)NC2CCCCC2)cc1	2	0
Cc1ccc(C2=NNC(c3ccc(F)cc3)S2)cc1 (stereo not given)	62*	nt
CC(C)CC(C(=O)NCC1CCCO1)N1C(=O)C2C3c4ccccc4C(c4ccccc43)C2C1=O (stereo not given)	25	-12
Cc1ccc2ccc(C(Nc3ccccn3)c3ccc(F)cc3)c(O)c2n1 (stereo not given)	70*	-10
C=C(C)COc1ccc2c(c1)OC(=Cc1ccc3c(c1)OCO3)C2=O	-11	-6
COc1ccc(OC)c(/C=C2/N=C(c3cccc(Cl)c3Cl)OC2=O)c1	17	0
O=C1NCCc2c1[nH]c1ccc(C#Cc3ccccc3)cc21	97*	-31
SMILES	mHTT CaM bind	Pf apPOL inh
O=C1CSC(c2cn(-c3ccccc3)nc2-c2cccs2)N1Cc1ccccc1 (stereo not given)	3	2
O=C(NCc1ccncc1)c1cccc(N2CCNC(c3ccccc3)C2)n1 (stereo not given)	1	-13
CCOc1ccc(C2C(=O)N(C3CCCCC3)CC(=O)N2Cc2ccccc2)cc1OC (stereo not given)	35	-8
CCCC(=O)Nc1c(-c2ccc(C)cc2)nc2cc(C)ccn12	15	1
O=[N+]([O-])c1cc2c(cc1C=Nc1ccc(Cl)c(Cl)c1)OCO2	41	3
CC(=O)c1ccc(NS(=O)(=O)c2ccc3[nH]c4c(c3c2)CCCC4)cc1	63*	-4
COc1ccc2cccc(NC(=O)c3ccco3)c2n1	12	-7
O=C(CSC1CCCC1)NCCn1nc(-c2ccco2)ccc1=O	5	-6
O=C1C(=O)N(Cc2ccc(Cl)c(Cl)c2)c2ccc(Br)cc21	100*	2
COCCC1CCN(C(=O)c2ccc(OC)cc2C)CC1	-3	-8
Cc1cccc(N2CCN(C(=O)c3ccc(N4CCNC(c5ccccc5)C4)nc3)CC2)c1 (stereo not given)	65*	-4
COc1ccc(Cl)cc1NC(=O)c1c(NCc2ccccn2)sc2c1CCCC2	75*	-17
O=C(Nc1ccc(Oc2ccc(Cl)cc2)cc1)c1cc2ccccc2oc1=O	-1	-1
CCCC(NC)c1cccc(OC)c1 (stereo not given)	-4	-1
Cc1ccc(F)cc1NC(=O)Cn1[nH]c2c(cnc3ccc(F)cc32)c1=O	95*	1
COCCN1CCC(N2CCCN(C(=O)c3ccc(F)c(Cl)c3)CC2)C1=O (stereo not given)	0	6
CSc1ccc(C(Nc2ccccn2)c2ccc3ccc(C)nc3c2O)cc1 (stereo not given)	78*	-9
Cc1ccc(C(=O)N2CCC(CCNS(=O)(=O)c3cc(C)ccc3C)CC2)cc1	50	-8
COc1ccc(-c2ccc(/C=C3\SC(=N)NC3=O)o2)c([N+](=O)[O-])c1	59*	1
COc1cc(NC(=O)c2ccncc2)cc(OC)c1	-5	-1
